# Source: PubChem
# ERK EGF inh: qHTS Assay for Inhibitors of the ERK Signaling Pathway using a Homogeneous Screening Assay; Stimulation with EGF; 0.41% of 130,000 active; HEK293-V1b, EGF-stimulated phospho-ERK AlphaScreen; AID 1454, 2008; Potency, µM (doses to about 11.5 µM), for inactives: at the top dose activity change, negative = inhibition, actives largely listed as inhibitors;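 note: potency is the fitted concentration of half-maximal effect; plate controls were stimulated vehicle wells for no effect and unstimulated vehicle basal for full effect; nearly all actives have a fitted effect of over 55% in size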
#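 V1b-HEK293, 1% FBS o/n; cpd 30 min 37C; EGF 25 nM final, 5 min; lyse 10 min; AlphaScreen beads 5 h RT. Normalized DMSO basal vs EGF max; Hill AC50.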
# ERK pERK EGF: Confirmation Concentration-Response Assay for Inhibitors of the ERK Signaling Pathway using a Homogeneous Screening Assay; Stimulation with EGF | 60% of 60 active | AID 1725, 2009 | Potency, µM (doses to about 57.5 µM), without a hit: at the top dose activity change, negative = inhibition, hits mostly inhibitors | HEK293 EGF-stimulated ERK phosphorylation, AlphaScreen | shares compounds with ERK EGF inh
# cRaf kinase inh: Assay for Inhibitors of the ERK Signaling Pathway using a Homogeneous Screening Assay: c-Raf Inhibition; activity change, negative = inhibition, % at 76.9 µM; shares compounds with ERK EGF inh; c-Raf kinase inhibition, homogeneous biochemical assay; AID 1728, 2009; 70 tested, under 10 active
# MEK1 kinase inh: Assay for Inhibitors of the ERK Signaling Pathway using a Homogeneous Screening Assay: MEK Inhibition; shares compounds with ERK EGF inh; homogeneous MEK kinase activity assay, ERK pathway; Potency, µM (highest dose often 76.9 µM), for inactives: at the highest dose activity change, negative = inhibition, actives largely listed as inhibitors; 70 tested, under 10 active; AID 1732, 2009
# Target sequence (Q02750 whole entry, looked up): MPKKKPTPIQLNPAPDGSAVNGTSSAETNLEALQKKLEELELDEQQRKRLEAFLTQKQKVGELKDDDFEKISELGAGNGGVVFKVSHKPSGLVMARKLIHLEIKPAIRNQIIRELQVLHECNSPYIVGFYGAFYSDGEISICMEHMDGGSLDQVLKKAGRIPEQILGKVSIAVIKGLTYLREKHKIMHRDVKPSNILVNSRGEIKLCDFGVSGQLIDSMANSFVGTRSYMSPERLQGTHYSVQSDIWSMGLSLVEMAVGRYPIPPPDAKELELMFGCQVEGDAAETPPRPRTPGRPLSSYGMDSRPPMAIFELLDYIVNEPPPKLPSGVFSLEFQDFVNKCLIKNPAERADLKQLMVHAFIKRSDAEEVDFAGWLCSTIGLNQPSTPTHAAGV
# Active calls of the source: *; ? = inconclusive; nt = no result given; [ ] = dose if it differs, or a comment. The sample as a whole holds a higher share of hits than the screen did. Calls come from the whole dose curve; as a rule, active = well fitted curve in the direction sought with a large enough effect; inconclusive = small, poorly fitted or top-dose-only effect, or another doubt; inactive = no such curve, though single readings can be large; an effect the other way counts as inactive or inconclusive.
SMILES,ERK EGF inh,others
COc1cc(C2c3cc4c(cc3C(OC3OC5COC(C)O[C@@H]5C(O)C3O)C3COC(=O)C23)OCO4)cc(OC)c1O (stereo not given in full),3%,
CCOC(=O)N1CCC(=NNc2nc3ccccc3s2)CC1,4%[57.5 µM],
CCCCC[C@H](O)/C=C/[C@H]1OC(O)C[C@H](O)[C@@H]1C/C=C\CCCC(=O)O (stereo not given in full),3%,
Nc1ncnc2c1ncn2[C@@H]1O[C@H](COP(=O)(O)OP(=O)(O)OP(=O)(O)OP(=O)(O)OC[C@@H]2O[C@H](n3cnc4c(N)ncnc43)[C@@H](O)[C@@H]2O)[C@H](O)[C@H]1O,4%,
CC(/C=C/c1ccccc1)=N\Nc1ccccc1[N+](=O)[O-],7.9µM*,ERK pERK EGF=8.9µM*;cRaf kinase inh=-3;MEK1 kinase inh=-6%
CCC(CC)Nc1ccc(C(CC(N)=O)NC(=O)Cc2ccc(Br)cc2)cc1[N+](=O)[O-] (stereo not given),-10%[57.5 µM],
COc1ccc(N=C2C(=Nc3ccc(OC)cc3)N(c3ccc(N(C)C)cc3)C(=S)N2c2ccc(OC)cc2)cc1,nt,ERK pERK EGF=-9%;cRaf kinase inh=-10;MEK1 kinase inh=-9%
CCOC(=O)Cc1csc(NC(=O)c2ccc(C)cc2)n1,5%,
CN(C)c1ccc(C(=O)NNC(=O)c2ccc(Cl)cc2)cc1,-1%[57.5 µM],
COc1cc2ncnc(Nc3ccc(F)c(Cl)c3)c2cc1OCCCN1CCOCC1,nt,cRaf kinase inh=-23;MEK1 kinase inh=4%
CC(C)(C)NC(=O)CN1C(=O)/C(=C/c2ccccc2)SC1=S,8%,
O=C(Nc1ccc(C(=O)Nc2ccc(C(=O)Nc3ccc(S(=O)(=O)O)c4cc(S(=O)(=O)O)cc(S(=O)(=O)O)c34)cc2)cc1)Nc1ccc(C(=O)Nc2ccc(C(=O)Nc3ccc(S(=O)(=O)O)c4cc(S(=O)(=O)O)cc(S(=O)(=O)O)c34)cc2)cc1,2%,
Cc1noc(C)c1-c1cc(NC2CC2)ncn1,28%,
Cc1nc2ccccc2nc1OCC(=O)Nc1ccc(F)cc1,-11%,
O=C1CCC=C1C(O)c1ccccc1 (stereo not given),-8%,
COC1=C(Nc2ccccc2)C(=O)c2ccccc2C1=O,14µM*,
O=C1C=C(Nc2ccc(Cl)cc2)CC(c2ccco2)C1 (stereo not given),2%,
CC(C)C(=O)NC(=S)Nc1ccc(CN2CCOCC2)cc1,-7%,
COC(=O)/C(=N/Nc1ccccc1)N1CCCc2ccccc21,-1%,
CS(=O)(=O)CCNCc1nc(-c2ccc3ncnc(Nc4ccc(OCc5cccc(F)c5)c(Cl)c4)c3c2)cs1,1µM*,ERK pERK EGF=0.71µM*;cRaf kinase inh=-10;MEK1 kinase inh=-13%
COC(=O)c1ccc(C23CC2(C(NP(=O)(c2ccccc2)c2ccccc2)c2ccccc2)C3)cc1 (stereo not given),2%,
O=C1c2ccc(O)c(O)c2C(=O)c2c(O)ccc(O)c21,7.9µM*,ERK pERK EGF=10µM*;cRaf kinase inh=?;MEK1 kinase inh=?
CCCCC[C@H](O)/C=C/C=C\C/C=C\CCCCCCC(=O)O,-3%,
Cc1sc2ncnc(Nc3ccccc3)c2c1C,nt,ERK pERK EGF=?;cRaf kinase inh=-12;MEK1 kinase inh=-1%
CCCCC1=CC2=C(c3ccco3)C(=O)C(C)(OC(=O)c3cccs3)C(=O)C2=CO1 (stereo not given),-4%,
C#C[C@]1(O)CCC2C3CCC4=Cc5oncc5C[C@@]4(C)C3CC[C@@]21C (stereo not given in full),-12%,
